Source: PubChem
The list is not random: actives were taken first. Their share in the collection is about 3.6%.
LGR2 inh: inhibitors of bursicon-induced Drosophila LGR2 receptor cAMP signaling. HEK293 LGR2, CRE-luciferase, bursicon-stimulated, 4 h. inhibition, % at 9.99 µM. 380,000 tested, 0.35% active. AID 720647;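 active = drop in luminescence signal, shown as inhibition above about 50% in the replicate tests, limit read from the data, passing the limit was not always enough; inconclusive = probably only some replicates passing the limit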;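 note: agonist challenge used bursicon conditioned medium at about half maximal strength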
TWEAK-Fn14 inh: inhibitors of TWEAK-Fn14 interaction signaling; TWEAK-stimulated Fn14 reporter cells, luciferase luminescence, 8 h; inhibition, % at 10 µM; 360,000 tested, 2% active; in the data active = inhibition above about 50%
HSF-1 act: increases HSF-1 driven luciferase reporter signal; NIH3T3-HGL HSF-1 luciferase reporter, MG132, 8 h; 100% = twice DMSO control signal; activation, % at 9 µM; 300,000 tested, 1.7% active; AID 504408;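 active = mean replicate activation of at least 50% with a set share of replicates each reaching 50%; inconclusive = only one of those two conditions met; inactive = mean below 50% and too few replicates reaching it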;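 note: 0% = median of the neutral control wells and 100% = twice that signal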
HSF1 inh: HSF1 inhibition; NIH3T3-HGL HSE-luciferase, MG132-induced, luminescence 8 h; active compounds read low; activity change, negative = inhibition, % at 7.5 µM (by protocol); AID 2098; 300,000 tested, 0.77% active;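 active = more than half of replicate wells show activity change below -50%, luminescence cut by over half; inconclusive = some wells, but at most half, below -50%; inactive = no replicate well below -50%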;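 note: luciferase reports HSF-1 transcriptional activity via heat shock element; 0% = median of DMSO wells and -100% = zero luminescence signal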
LMP1 NFkB inh: inhibitors of Epstein-Barr LMP1-induced NF-kappaB reporter | inhibition, % at 12.5 µM | AID 504558 | LMP1-induced NF-kappaB luciferase reporter cells, luminescence | 350,000 tested, 0.69% active; in the data active = inhibition above about 41%; inconclusive = no clear call, values can overlap the other calls;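 note: 0% = neutral control wells and 100% = reference inhibitor control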
TROY signal inh: inhibitors of TROY-dependent NF-kB signaling; 360,000 tested, 0.98% active; Q293 LMP1-TROYcd NF-kB luciferase reporter, 4 h; inhibition, % at 10 µM; AID 1347056;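 active = compounds whose plate-normalised and pattern-corrected inhibition of the luciferase reporter signal at the single screening dose is 50% or more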
Numbers without * were called inactive.

Results for Cc1cc(=O)oc(C)c1C(=O)N1CCCc2ccccc21 ?
TWEAK-Fn14 inh: 97*; HSF-1 act: -3; HSF1 inh: -2; LMP1 NFkB inh: -4; TROY signal inh: 12

Results for CC(C)(C)C(=O)Cn1ncc(Br)c(Br)c1=O ?
LGR2 inh: 103*; TWEAK-Fn14 inh: 79*; HSF-1 act: -29; HSF1 inh: inconclusive; LMP1 NFkB inh: 61*; TROY signal inh: 53*

Results for CNC(=O)/C(C#N)=C/c1ccc(-c2ccc(OC)cc2[N+](=O)[O-])o1 ?
TWEAK-Fn14 inh: 1; HSF-1 act: -91; HSF1 inh: -89*; LMP1 NFkB inh: -17; TROY signal inh: -25

Results for CCSc1nnc(NC(=O)c2cccnc2Cl)s1 ?
TWEAK-Fn14 inh: -3; HSF-1 act: 55*; HSF1 inh: 18; LMP1 NFkB inh: -7; TROY signal inh: -30

How did CO[C@@H]1CN(C)C(=O)c2ccc(NC(C)=O)cc2OC[C@@H](C)N(C(=O)C2CCCCC2)C[C@H]1C do in these assays?
LGR2 inh: 16

Results for CCCCC/C=C\C/C=C\C/C=C\CCCCC(=O)O ?
TWEAK-Fn14 inh: 9; LMP1 NFkB inh: 53*; TROY signal inh: -30

Results for c1ccc(C[n+]2cccc(-c3ccccc3)c2)cc1 ?
LGR2 inh: -11; TWEAK-Fn14 inh: 91*; HSF-1 act: 3; HSF1 inh: -15; LMP1 NFkB inh: -8; TROY signal inh: 90*

Results for c1ccc(-n2cnc3cc(NCc4cccs4)ccc32)cc1 ?
TWEAK-Fn14 inh: 93*; HSF-1 act: -69; HSF1 inh: -67*; LMP1 NFkB inh: 12; TROY signal inh: 83*

What do the screens show for `CSc1ccccc1NC(=O)c1ccc(N2CC3CC(C2)c2cccc(=O)n2C3)c(NC(=O)c2cccnc2)c1` (stereo unspecified)?
LGR2 inh: -7; TWEAK-Fn14 inh: -16; HSF-1 act: 0; HSF1 inh: 6; LMP1 NFkB inh: 12; TROY signal inh: -2

What do the screens show for `CCCOc1ccc(/C=N/NC(=S)Nc2ccccc2[N+](=O)[O-])c(O)c1`?
LGR2 inh: 83*; HSF-1 act: -92; HSF1 inh: -90*

Results for CCOCCCn1cnc2c3cc(F)ccc3n(C)c2c1=O ?
LGR2 inh: -16; TWEAK-Fn14 inh: 2; LMP1 NFkB inh: 57*; TROY signal inh: -38

How did Cn1cnnc1Sc1cc(N2CCN(S(=O)(=O)c3ccccc3)CC2)ccc1[N+](=O)[O-] do in these assays?
TWEAK-Fn14 inh: -3; HSF-1 act: 3; HSF1 inh: -1; LMP1 NFkB inh: 1; TROY signal inh: 3

How did CCC(=O)N[C@H]1C=C[C@H](CC(=O)NCc2ccccc2OC)O[C@@H]1CO do in these assays?
LGR2 inh: 4

Results for Cc1ccc(N2C(=O)c3ccccc3C2=O)cc1 ?
LGR2 inh: -34; TWEAK-Fn14 inh: -13; HSF-1 act: 6; HSF1 inh: 9; LMP1 NFkB inh: 2; TROY signal inh: -59

Results for CCCc1ccc(-c2cc(C(=O)NCCc3ccc(S(N)(=O)=O)cc3)c3ccccc3n2)cc1 ?
TWEAK-Fn14 inh: 12; HSF-1 act: 85*; HSF1 inh: 41; LMP1 NFkB inh: -18; TROY signal inh: -18

What do the screens show for `Cc1ccc(CN2CCSc3ccc(C(=O)NCc4cccnc4)cc32)cc1`?
LGR2 inh: -17; TWEAK-Fn14 inh: -23; HSF-1 act: 15; HSF1 inh: 11; LMP1 NFkB inh: -6; TROY signal inh: -7

Results for Cn1cnc(S(=O)(=O)N[C@H]2C=C[C@H](CC(=O)Nc3ccc(-c4ccccc4)cc3)O[C@H]2CO)c1 ?
LGR2 inh: 11

Results for C[C@@H]1CN([C@H](C)CO)C(=O)c2cc(NS(=O)(=O)c3ccc(F)cc3)ccc2O[C@H]1CN(C)C ?
LGR2 inh: 12

Results for COc1ccc(NC(=O)Nc2nnc(C(C)(C)C)s2)cc1 ?
LGR2 inh: -52; TWEAK-Fn14 inh: -23; HSF-1 act: 8; HSF1 inh: 6; LMP1 NFkB inh: -3; TROY signal inh: -36

How did Cc1ccccc1OCCCC(=O)Nc1nccs1 do in these assays?
LGR2 inh: 12; TWEAK-Fn14 inh: 19; HSF-1 act: 23; HSF1 inh: 8; LMP1 NFkB inh: 4; TROY signal inh: -2

What do the screens show for `Cc1cc(C)nc(NC(=O)Nc2ccc(F)cc2F)n1`?
LGR2 inh: -39; TWEAK-Fn14 inh: -7; HSF-1 act: 6; HSF1 inh: 8; LMP1 NFkB inh: -20; TROY signal inh: -67

How did COc1ccc(S(=O)(=O)N2CCCCCC2)cc1C(=O)OCC(=O)NC(C)(C)C do in these assays?
LGR2 inh: 18; TWEAK-Fn14 inh: -8; HSF-1 act: -75; HSF1 inh: -68*; LMP1 NFkB inh: 1; TROY signal inh: -2

What do the screens show for `CC(=O)Nc1ccc2nc(NC(=O)COc3ccccc3C)sc2c1`?
LGR2 inh: -26; TWEAK-Fn14 inh: -4; HSF-1 act: 36; HSF1 inh: 9; LMP1 NFkB inh: -1; TROY signal inh: 20

What do the screens show for `CC1CCC(=C(C#N)c2nc(-c3cc4ccccc4oc3=O)cs2)CC1` (stereo unspecified)?
TWEAK-Fn14 inh: 54*; HSF-1 act: -29; HSF1 inh: -20; LMP1 NFkB inh: -41; TROY signal inh: 47

How did CC(=O)Nc1cc(N=Cc2ccc(O)cc2O)c(Cl)cc1Cl do in these assays?
TWEAK-Fn14 inh: 99*; HSF-1 act: 13; HSF1 inh: -8; LMP1 NFkB inh: 4; TROY signal inh: 30

Results for Cc1cccc(/C(N)=N/OC(=O)COc2ccccc2Cl)c1 ?
LGR2 inh: -38; TWEAK-Fn14 inh: -65; LMP1 NFkB inh: -18; TROY signal inh: -37

How did COc1ccc(-c2nc3ccccc3n2Cc2ccccc2)cc1 do in these assays?
LGR2 inh: -2; TWEAK-Fn14 inh: -23; HSF-1 act: 11; HSF1 inh: 3; LMP1 NFkB inh: 1; TROY signal inh: -11

Results for COc1ccc(S(=O)(=O)N(C(=O)c2ccncc2)c2ccc3oc4c(c3c2)CCCC4)cc1 ?
LGR2 inh: 18; TWEAK-Fn14 inh: 51*; HSF-1 act: 14; HSF1 inh: 0; LMP1 NFkB inh: -2; TROY signal inh: 44

How did COc1ccc(/C=C/C(=O)NC(=S)NCCc2ccc(OC)c(OC)c2)cc1 do in these assays?
LGR2 inh: 1; TWEAK-Fn14 inh: -42; HSF-1 act: -67; HSF1 inh: -61*; LMP1 NFkB inh: 2; TROY signal inh: 9

Results for O=C(O)c1cccc(NC(=O)c2ccc(Cl)c(S(=O)(=O)N3CCCCCC3)c2)c1 ?
LGR2 inh: -5; TWEAK-Fn14 inh: -41; HSF-1 act: -33; HSF1 inh: -31; LMP1 NFkB inh: 57*; TROY signal inh: -64

What do the screens show for `CCCCCCCCCc1nc2sc3c(c2c(=O)n1NC(=O)c1ccccc1[N+](=O)[O-])CC(C)(C)OC3`?
LGR2 inh: 3; TWEAK-Fn14 inh: 49; HSF-1 act: 20; HSF1 inh: 0; LMP1 NFkB inh: -3; TROY signal inh: 58*

How did COc1cc(NC(C)CCCN)c2ncccc2c1 (stereo unspecified) do in these assays?
TWEAK-Fn14 inh: 86*; HSF-1 act: -9; HSF1 inh: 2; LMP1 NFkB inh: -13; TROY signal inh: -4
